Results filed as inconclusive are left out. Activity calls are given as the source filed them. Unless noted, calls come from the whole dose curve; as a rule, active = well fitted curve in the direction sought with a large enough effect in the repeat runs; inconclusive = weak or mixed curves; inactive = no such curve, though single readings can be large; an effect the other way counts as inactive or inconclusive.
How the values were obtained:
[1] = qHTS assay to identify small molecule agonists of the vitamin D receptor (VDR) signaling pathway - cell viability counter screen (AID 743224); note: series mostly up to about 63 µM; % is set by controls: 0 for no effect and ±100 for the full control effect; nearly all actives have a fitted effect of over 50% in size
Summary of the method: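 Viability is measured in the same wells as the VDR-bla reporter assay: after 16 h compound treatment and 2 h substrate loading, CellTiter-Glo is added and luminescence read 30 min later.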

[2] = qHTS assay to identify small molecule antagonists of the vitamin D receptor (VDR) signaling pathway - cell viability counter screen (AID 743225); note: % is set by controls: 0 for no effect and ±100 for the full control effect; nearly all actives have a fitted effect of over 50% in size
Summary of the method: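 Viability counter screen run in the same wells as the beta-lactamase reporter assay: HEK 293T VDR-UAS-bla cells, 16 h compound exposure at 37C with 3 nM (final) 1-alpha,25-dihydroxyvitamin D3. CellTiter-Glo luminescence, 30 min, room temperature.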

[3] = qHTS assay to identify small molecule agonists of the NFkB signaling pathway - cell viability counter screen (AID 1159515; calls by dose curve; note: series mostly up to about 61 µM; % is set by controls: 0 for no effect and ±100 for the full control effect; nearly all actives have a fitted effect of over 55% in size)
Summary of the method: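 Multiplexed viability readout: after the 5 hr compound exposure and 1.5 hr FRET substrate step, CellTiter-Glo reagent went into the same NFkB-bla ME-180 wells; ATP luminescence was measured after 30 min at room temperature.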

[4] = qHTS assay to identify small molecule agonists of the endoplasmic reticulum stress response signaling pathway (AID 1159516; active = well fitted activation curve with a large enough effect in the signal ratio in the repeat runs, not every such curve was filed as active; the % refers to the signal ratio; note: % is set by controls: 0 for no effect and ±100 for the full control effect)
Summary of the method: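 Tox21 10K library screened in quantitative HTS format on ESRE-bla HeLa cells, a beta-lactamase reporter under ER stress response element control; 5 hr treatment, FRET read.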

[5] = qHTS assay to identify small molecule agonists of the endoplasmic reticulum stress response signaling pathway - cell viability counter screen (AID 1159517; calls by dose curve; note: series mostly up to about 61 µM; % is set by controls: 0 for no effect and ±100 for the full control effect; nearly all actives have a fitted effect of over 50% in size)
Summary of the method: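 ESRE-bla HeLa cells, 1,500 per well, seeded overnight then treated with compounds for 5 hr at 37 C. After the beta-lactamase read, viability in the same wells is measured by CellTiter-Glo luminescence after 30 min at room temperature.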

[6] = qHTS assay to identify small molecule antagonists of the retinoid-related orphan receptor gamma (ROR-gamma) signaling pathway - cell viability counter screen (AID 1159520); note: % is set by controls: 0 for no effect and ±100 for the full control effect; nearly all actives have a fitted effect of over 50% in size
Summary of the method: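 Tet-on ROR gamma CHO cells were given compounds for 2 hr, then doxycycline hyclate at 1 uM final, and incubated 16 hr at 37 C. Viability was measured as ATP content by CellTiter-Glo luminescence.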

[7] = molecular target: Nuclear receptor ROR-gamma (Homo sapiens) (UniProt P51449); test: qHTS assay to identify small molecule antagonists of the retinoid-related orphan receptor gamma (ROR-gamma) signaling pathway (AID 1159521)
Summary of the method: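 Luminescence readout (ONE-Glo, 30 min RT) after 16 h doxycycline induction; loss of signal scored as antagonism. CHO cells with TET-inducible RORγ and RORE-LUC reporter; compounds added 2 h before 1 uM final doxycycline.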

[8] = qHTS assay to identify small molecule agonists of the AP-1 signaling pathway (AID 1159526; calls by dose curve; note: % is set by controls: 0 for no effect and ±100 for the full control effect)
[9] = molecular target: Retinoic acid receptor RXR-alpha (Homo sapiens) (UniProt P19793); test: qHTS assay to identify small molecule agonists of the RXR signaling pathway (AID 1159527; calls by dose curve; note: % is set by controls: 0 for no effect and ±100 for the full control effect; nearly all actives have a fitted effect of over 35% in size)
Chain of Retinoic acid receptor RXR-alpha (Homo sapiens) (P19793 whole entry, looked up): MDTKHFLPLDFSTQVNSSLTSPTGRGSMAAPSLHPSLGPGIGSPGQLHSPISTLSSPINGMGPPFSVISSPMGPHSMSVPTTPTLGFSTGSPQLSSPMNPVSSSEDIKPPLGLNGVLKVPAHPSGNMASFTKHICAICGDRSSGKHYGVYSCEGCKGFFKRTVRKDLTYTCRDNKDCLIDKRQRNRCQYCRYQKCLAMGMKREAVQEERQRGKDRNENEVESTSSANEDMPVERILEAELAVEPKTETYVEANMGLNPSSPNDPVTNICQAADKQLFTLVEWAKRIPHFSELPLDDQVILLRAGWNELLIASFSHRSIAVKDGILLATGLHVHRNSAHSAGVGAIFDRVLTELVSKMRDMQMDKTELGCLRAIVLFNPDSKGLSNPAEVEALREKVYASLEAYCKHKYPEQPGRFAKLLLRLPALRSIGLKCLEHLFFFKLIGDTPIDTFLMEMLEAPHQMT
Summary of the method: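 Agonist mode; 9-cis retinoic acid positive control. HEK 293T UAS-bla reporter cells, 2% charcoal-stripped FBS, 16 hr compound exposure at 37 C/5% CO2. LiveBLAzer B/G FRET substrate 2 hr RT; ex 405, em 460/530 nm.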

[10] = qHTS assay to identify small molecule agonists of the RXR signaling pathway - cell viability counter screen (AID 1159529)
Summary of the method: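 Luminescence from CellTiter-Glo (30 min, RT) measured viability in the same wells as the beta-lactamase reporter readout. Cells: GeneBLAzer RXR-alpha HEK 293T, 2% charcoal-stripped FBS. Compound exposure 16 hr, 37 C.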

[11] = qHTS assay to identify small molecule antagonists of the retinoid acid receptor (RAR) signaling pathway - cell viability counter screen (AID 1159551); note: % is set by controls: 0 for no effect and ±100 for the full control effect; nearly all actives have a fitted effect of over 35% in size
Summary of the method: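 Cytotoxicity counter screen in C3RL4 cells: 6 h compound exposure with 1 uM retinol (final), viability from cellular ATP by luminescence.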

[12] = qHTS assay to identify small molecule agonists of the AP-1 signaling pathway - cell viability counter screen (AID 1159525; calls by dose curve; note: nearly all actives have a fitted effect of over 55% in size)
Summary of the method: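 AP-1-bla ME-180 cells in Opti-MEM with 0.5% dialyzed FBS, compound exposure 5 h at 37 C in 15-point titration. Viability read in the same wells as ATP content by CellTiter-Glo luminescence, normalised to tetra-n-octylammonium bromide and DMSO controls.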

[13] = qHTS assay to identify small molecule antagonists of the estrogen related receptor (ERR) signaling pathway - cell viability counter screen (AID 1224818);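 note: series mostly up to about 46 µM; viability measured after 17.5 h of compound exposure; % is set by controls: 0 for no effect and ±100 for the full control effect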
Summary of the method: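 Cells carrying the ERR pathway reporter were seeded and incubated for 6 hours before compound addition. After a 17.5-hour exposure at 37 C, live-cell protease activity was measured by CellTiter-Fluor fluorescence following 30 minutes of incubation.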

[14] = qHTS assay to identify small molecule antagonists of the estrogen related receptor (ERR) signaling pathway (AID 1224819)
Summary of the method: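 Compounds dissolved in DMSO were pin-transferred onto ERR cells that had been plated 6 h earlier, and cells were then incubated 18 h at 37 C; signal was luciferase luminescence via One-Glo.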

[15] = qHTS assay to identify small molecule agonists of the estrogen related receptor (ERR) signaling pathway (AID 1224820); note: % is set by controls: 0 for no effect and ±100 for the full control effect
Summary of the method: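 Cells: ERR line from NTP, 2,000/well. Pre-incubation 6 h, 37 C/5% CO2. Compound (DMSO) pin transfer, 18 h 37 C. One-Glo, 30 min RT, luminescence.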

[16] = test system: estrogen-related receptor alpha (ERRalpha) with PGC-1alpha coactivator, human; test: qHTS assay to identify small molecule antagonists of the estrogen related receptor signaling pathway with the pleiotropic PPARgamma coactivator (PGC) (AID 1224821; calls by dose curve)
Summary of the method: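 Luminescent read-out (One-Glo, 30 min at room temperature) following 18 h treatment of PGC/ERR cells at 37 C with compounds delivered in DMSO. Cells had settled 6 h at 37 C/5% CO2 before dosing.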

[17] = qHTS assay to identify small molecule antagonists of the estrogen related receptor signaling pathway with the pleiotropic PPARgamma coactivator (PGC) cell viability counter screen (AID 1224822)
Summary of the method: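 Seed PGC/ERR cells (2,000/well); incubate 6 h at 37 C/5% CO2; pin-transfer compounds in DMSO; incubate 17.5 h at 37 C; add CellTiter-Fluor; after 30 min read fluorescence.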

[18] = qHTS assay to identify small molecule agonists of the estrogen related receptor signaling pathway with the pleiotropic PPARgamma coactivator (PGC) (AID 1224823); note: % is set by controls: 0 for no effect and ±100 for the full control effect
Summary of the method: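 Steps: plate PGC/ERR cells at 2,000 cells/well; incubate 6 h, 37 C/5% CO2; pin-transfer compounds (DMSO); incubate 18 h, 37 C; add One-Glo; 30 min RT; read luminescence.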

[19] = qHTS assay to identify small molecule antagonists of the retinoic acid receptor (RAR) signaling pathway (AID 1159552)
Summary of the method: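 Luminescence from a RARE luciferase reporter in C3RL4 cells served as read-out. Cells received compounds together with 1 uM final retinol and incubated 6 hr at 37 C before detection reagent was added for 30 min at room temperature.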

[20] = qHTS assay to identify small molecule agonists of the retinoic acid receptor (RAR) signaling pathway (AID 1159553); note: % is set by controls: 0 for no effect and ±100 for the full control effect
Summary of the method: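 Agonist activity was scored in C3RL4 cells bearing a retinoic acid response element luciferase construct. Cells were treated with compounds for 6 hr at 37 C, and luciferase signal was measured as luminescence.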

CCCC[N+](C)(CCCC)CCCC
inactive: outcome [1] | outcome [2] | outcome [3] | outcome [4] | outcome [5] | outcome [6] | Potency [7] | outcome [8] | Potency [9] | Potency [10] | outcome [11]

CN(C)C(=O)Oc1ccc[n+](C)c1
inactive: outcome [1] | outcome [2] | outcome [3] | outcome [4] | outcome [5] | outcome [6] | Potency [7] | outcome [12] | outcome [8] | Potency [10] | outcome [11] | outcome [13] | outcome [14] | outcome [15] | outcome [16] | outcome [17] | outcome [18]

CC1=NS(=O)(=O)c2cc(Cl)ccc2N1
inactive: outcome [2] | outcome [3] | outcome [4] | outcome [5] | outcome [6] | Potency [7] | outcome [12] | outcome [8] | Potency [10] | outcome [11] | outcome [13]

O=C(CO)[C@@H](O)[C@H](O)[C@@H](O)CO
inactive: outcome [1] | outcome [2] | outcome [3] | outcome [4] | outcome [5] | outcome [6] | Potency [7] | outcome [12] | outcome [8] | Potency [10] | outcome [11]

CCCCCCCCCCCCCCC(=O)O
inactive: outcome [1] | outcome [2] | outcome [3] | outcome [4] | outcome [5] | outcome [6] | Potency [7] | outcome [8] | Potency [9] | Potency [10] | outcome [11]

C[N+](C)(CCOc1ccccc1)Cc1cccs1
inactive: outcome [1] | outcome [2] | outcome [3] | outcome [4] | outcome [5] | outcome [6] | Potency [7] | outcome [8] | Potency [9] | Potency [10] | outcome [11]

CCN[C@@H]1C[C@H](N)[C@@H](OC2OC(CN)=CCC2N)[C@H](O)[C@H]1O[C@H]1OC[C@](C)(O)[C@H](NC)[C@H]1O (some centres not stated)
inactive: activity change, negative = cytotoxicity [1] 0.0384% [at 0.55 µM] | viability change, negative = cytotoxic [2] 2.46% [at 0.628 µM] | activity, negative = cytotoxic [3] 6.29% [at 0.628 µM] | activation [4] 0.974% [at 0.628 µM] | activity change, negative = cytotoxicity [5] -1.46% [at 0.628 µM] | activity, negative = cytotoxicity [6] 3.44% [at 0.349 µM] | activity change, negative = inhibition [7] 45.3% [at 0.35 µM] | activation [8] -3.82% [at 0.29 µM] | activation [9] 6.62% [at 0.29 µM] | activity change, negative = cytotoxicity [10] -0.24% [at 0.29 µM] | activity change, negative = cytotoxicity [11] 2.69% [at 0.349 µM] | activity, negative = inhibition [19] 11.8% [at 0.349 µM] | activation [20] 1.16% [at 0.756 µM]

c1ccc(CCc2ccccc2)cc1
inactive: outcome [1] | outcome [2] | outcome [3] | outcome [4] | outcome [5] | outcome [6] | Potency [7] | outcome [12] | outcome [8] | Potency [10] | outcome [11] | Potency [20]

Nc1ccccn1
inactive: outcome [1] | outcome [2] | outcome [3] | outcome [4] | outcome [5] | outcome [6] | Potency [7] | outcome [8] | Potency [9] | Potency [10] | outcome [11] | Potency [20]

COc1cccc(OC)c1C(=O)N[C@@H]1C(=O)N2[C@@H]1SC(C)(C)[C@@H]2C(=O)O
inactive: outcome [1] | outcome [2] | outcome [3] | outcome [4] | outcome [5] | outcome [6] | Potency [7] | outcome [8] | Potency [9] | Potency [10] | outcome [11]

Cc1ccccc1N=C(N)N=C(N)N
inactive: outcome [1] | outcome [2] | outcome [3] | outcome [4] | outcome [5] | outcome [6] | Potency [7] | outcome [8] | Potency [9] | Potency [10] | outcome [11]

CC(C)C1CCC(O)CC1 (configuration not stated)
inactive: outcome [1] | outcome [2] | outcome [3] | outcome [4] | outcome [5] | outcome [6] | Potency [7] | outcome [8] | Potency [9] | Potency [10] | outcome [11]

CCCCS(=O)(=O)N[C@@H](Cc1ccc(OCCCCC2CCNCC2)cc1)C(=O)O
inactive: outcome [1] | outcome [2] | outcome [3] | outcome [4] | outcome [5] | outcome [6] | Potency [7] | outcome [12] | outcome [8] | Potency [10] | outcome [11] | Potency [20]

CCOC(=O)OC(C)OC1=C(C(=O)Nc2ccccn2)N(C)S(=O)(=O)c2ccccc21 (configuration not stated)
inactive: outcome [1] | outcome [2] | outcome [3] | outcome [4] | outcome [5] | outcome [6] | Potency [7] | outcome [12] | outcome [8] | Potency [10] | outcome [11]

CN(C)CCCCCCN(C)C
inactive: outcome [1] | outcome [3] | outcome [4] | outcome [5] | outcome [6] | Potency [7] | outcome [8] | Potency [9] | Potency [10] | outcome [11] | Potency [20]

NC(=O)NC1N=C([O][Al])NC1=O (configuration not stated)
inactive: outcome [1] | outcome [2] | outcome [3] | outcome [4] | outcome [5] | Potency [7] | outcome [8] | Potency [9] | Potency [10] | outcome [11]

CCCCN(CCC(=O)OCC)C(C)=O
inactive: outcome [1] | outcome [2] | outcome [3] | outcome [4] | outcome [5] | Potency [7] | outcome [12] | outcome [8] | Potency [9] | Potency [10] | outcome [11]

Reference: PubChem BioAssay (Tox21)
